In the supplement of paper PMC10849652:
About 8,800 targets were measured; listed, in parts, are those with a hit and a random draw of the rest. About 0.5% of all pairs of compound and target were hits. Values without a mark were called inactive.

Tests used:
Assay in all cases: log2 fold change, soluble protein after heating vs DMSO (PISA); higher = thermal stabilisation; K562 lysate, 10 uM; active = over 0.2 and 3.5 SD of the protein, either way, in both replicates (recomputed)
lapatinib = compound: CS(=O)(=O)CCNCc1ccc(-c2ccc3ncnc(Nc4ccc(OCc5cccc(F)c5)c(Cl)c4)c3c2)o1 [lapatinib]
In short: (§1)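 K562 pellets were dounce-homogenised in PBS pH 7.4 containing 1 mM MgCl2, and the crude extract, at 1 mg/mL protein, was exposed to 10 μM compound for 30 min. Aliquots were heated for 3 min across 48°C-58°C, pooled, brought to 0.5% NP-40 at 4°C and spun at 21,000xg for 90 min, with the supernatant taken as soluble protein. TMTpro 16plex LC-MS/MS with equalised channel sums quantified that protein. Values are log-two fold changes in thermal stability relative to solvent controls, taken from duplicates.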

pictilisib = compound: CS(=O)(=O)N1CCN(Cc2cc3nc(-c4cccc5[nH]ncc45)nc(N4CCOCC4)c3s2)CC1 [pictilisib]
In short: as §1

crizotinib = compound: C[C@@H](Oc1cc(-c2cnn(C3CCNCC3)c2)cnc1N)c1c(Cl)ccc(F)c1Cl [crizotinib]
In short: as §1

[1] = compound: C[C@H](C1=CC=C(C=C1)C(=O)NC2=C3C=CNC3=NC=C2)N
In short: as §1

duvelisib = compound: C[C@H](Nc1ncnc2nc[nH]c12)c1cc2cccc(Cl)c2c(=O)n1-c1ccccc1 [duvelisib]
In short: as §1

gandotinib = compound: Cc1cc(Nc2cc(CN3CCOCC3)c3nc(C)c(Cc4ccc(Cl)cc4F)n3n2)n[nH]1 [gandotinib]
In short: as §1

tozasertib = compound: Cc1cc(Nc2cc(N3CCN(C)CC3)nc(Sc3ccc(NC(=O)C4CC4)cc3)n2)n[nH]1 [tozasertib]
In short: as §1

doramapimod = compound: Cc1ccc(-n2nc(C(C)(C)C)cc2NC(=O)Nc2ccc(OCCN3CCOCC3)c3ccccc23)cc1 [doramapimod]
In short: as §1

bafetinib = compound: Cc1ccc(NC(=O)c2ccc(CN3CC[C@H](N(C)C)C3)c(C(F)(F)F)c2)cc1Nc1nccc(-c2cncnc2)n1 [bafetinib]
In short: as §1

[2] = compound: Cc1cccc(CC(=O)N2CCc3c2ccc(-c2cn(C)c4ncnc(N)c24)c3F)n1
In short: as §1

nilotinib = compound: Cc1cn(-c2cc(NC(=O)c3ccc(C)c(Nc4nccc(-c5cccnc5)n4)c3)cc(C(F)(F)F)c2)cn1 [nilotinib]
In short: as §1

[3] = compound: Cc1nc(Nc2n[nH]c3c2CN(C(=O)N[C@H](CN(C)C)c2ccccc2)C3(C)C)c2sccc2n1
In short: as §1

dasatinib = compound: Cc1nc(Nc2ncc(C(=O)Nc3c(C)cccc3Cl)s2)cc(N2CCN(CCO)CC2)n1 [dasatinib]
In short: as §1

[4] = compound: Cc1ncc(-c2ccnc(Nc3ccc(S(C)(=O)=O)cc3)n2)n1C(C)C
In short: as §1

[5] = compound: Cn1cc(-c2ccc3c(c2)CCN3C(=O)Cc2cccc(C(F)(F)F)c2)c2c(N)ncnc21
In short: as §1

quisinostat = compound: Cn1cc(CNCC2CCN(c3ncc(C(=O)NO)cn3)CC2)c2ccccc21 [quisinostat]
In short: as §1

tipifarnib = compound: Cn1cncc1[C@@](N)(c1ccc(Cl)cc1)c1ccc2c(c1)c(-c1cccc(Cl)c1)cc(=O)n2C [tipifarnib]
In short: as §1

[6] = compound: NC(=O)Nc1cc(-c2cccc(F)c2)sc1C(=O)N[C@H]1CCCNC1
In short: as §1

[7] = compound: NC(=O)c1cnc(N[C@@H]2CCCC[C@@H]2N)nc1Nc1cccc(-n2nccn2)c1
In short: as §1

[8] = compound: NC1(c2ccc(-c3nc4ccn5c(=O)[nH]nc5c4cc3-c3ccccc3)cc2)CCC1
In short: as §1

Chain of UniProt Q8NC44 (Q8NC44 whole entry, looked up): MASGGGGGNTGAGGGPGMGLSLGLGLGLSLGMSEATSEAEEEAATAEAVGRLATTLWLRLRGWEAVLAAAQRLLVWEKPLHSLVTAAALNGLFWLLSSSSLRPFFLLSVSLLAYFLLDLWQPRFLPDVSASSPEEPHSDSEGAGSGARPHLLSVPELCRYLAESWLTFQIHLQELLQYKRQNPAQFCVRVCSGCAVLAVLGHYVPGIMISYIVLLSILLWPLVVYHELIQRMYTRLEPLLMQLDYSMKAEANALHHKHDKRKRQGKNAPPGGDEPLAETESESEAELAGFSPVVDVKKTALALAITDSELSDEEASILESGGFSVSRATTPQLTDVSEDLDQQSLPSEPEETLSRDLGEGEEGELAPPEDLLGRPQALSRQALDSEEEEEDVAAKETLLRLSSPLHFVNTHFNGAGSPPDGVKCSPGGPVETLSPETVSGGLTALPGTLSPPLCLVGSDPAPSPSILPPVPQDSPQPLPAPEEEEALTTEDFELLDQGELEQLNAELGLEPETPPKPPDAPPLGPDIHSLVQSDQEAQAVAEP
Chain of UniProt Q9H7N4 (Q9H7N4 whole entry, looked up): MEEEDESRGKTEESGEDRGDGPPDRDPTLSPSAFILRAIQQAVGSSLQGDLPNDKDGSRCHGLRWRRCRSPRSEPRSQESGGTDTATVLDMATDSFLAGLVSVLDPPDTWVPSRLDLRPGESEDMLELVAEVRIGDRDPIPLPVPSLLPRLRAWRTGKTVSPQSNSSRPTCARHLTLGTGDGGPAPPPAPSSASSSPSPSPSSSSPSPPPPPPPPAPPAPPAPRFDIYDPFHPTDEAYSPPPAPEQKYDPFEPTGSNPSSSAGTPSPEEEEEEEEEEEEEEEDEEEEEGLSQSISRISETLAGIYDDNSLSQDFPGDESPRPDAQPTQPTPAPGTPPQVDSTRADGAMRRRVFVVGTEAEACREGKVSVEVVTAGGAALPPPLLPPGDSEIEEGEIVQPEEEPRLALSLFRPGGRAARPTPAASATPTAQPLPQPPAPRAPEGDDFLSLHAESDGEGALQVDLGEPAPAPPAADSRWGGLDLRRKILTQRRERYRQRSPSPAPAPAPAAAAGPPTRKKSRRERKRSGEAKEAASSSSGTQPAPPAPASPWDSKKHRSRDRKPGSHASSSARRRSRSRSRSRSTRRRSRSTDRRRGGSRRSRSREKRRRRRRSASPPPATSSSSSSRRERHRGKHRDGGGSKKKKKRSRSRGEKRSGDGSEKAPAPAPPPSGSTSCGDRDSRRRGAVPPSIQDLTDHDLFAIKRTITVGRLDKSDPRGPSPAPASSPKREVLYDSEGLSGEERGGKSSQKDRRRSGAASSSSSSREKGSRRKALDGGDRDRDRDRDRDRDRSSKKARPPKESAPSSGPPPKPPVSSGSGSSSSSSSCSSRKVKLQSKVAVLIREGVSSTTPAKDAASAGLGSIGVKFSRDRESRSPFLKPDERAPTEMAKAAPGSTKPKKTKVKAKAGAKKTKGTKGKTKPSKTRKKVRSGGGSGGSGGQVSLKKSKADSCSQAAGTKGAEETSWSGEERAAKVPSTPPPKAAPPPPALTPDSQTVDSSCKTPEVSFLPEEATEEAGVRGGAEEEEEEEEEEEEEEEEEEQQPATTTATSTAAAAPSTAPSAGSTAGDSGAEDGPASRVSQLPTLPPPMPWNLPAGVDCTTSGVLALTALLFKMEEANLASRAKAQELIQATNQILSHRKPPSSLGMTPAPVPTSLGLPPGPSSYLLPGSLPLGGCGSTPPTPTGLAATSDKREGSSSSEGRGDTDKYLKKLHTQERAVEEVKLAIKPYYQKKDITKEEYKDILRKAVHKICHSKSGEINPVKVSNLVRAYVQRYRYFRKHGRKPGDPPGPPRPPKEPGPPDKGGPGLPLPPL
Chain of UniProt Q9UQR0 (Q9UQR0 whole entry, looked up): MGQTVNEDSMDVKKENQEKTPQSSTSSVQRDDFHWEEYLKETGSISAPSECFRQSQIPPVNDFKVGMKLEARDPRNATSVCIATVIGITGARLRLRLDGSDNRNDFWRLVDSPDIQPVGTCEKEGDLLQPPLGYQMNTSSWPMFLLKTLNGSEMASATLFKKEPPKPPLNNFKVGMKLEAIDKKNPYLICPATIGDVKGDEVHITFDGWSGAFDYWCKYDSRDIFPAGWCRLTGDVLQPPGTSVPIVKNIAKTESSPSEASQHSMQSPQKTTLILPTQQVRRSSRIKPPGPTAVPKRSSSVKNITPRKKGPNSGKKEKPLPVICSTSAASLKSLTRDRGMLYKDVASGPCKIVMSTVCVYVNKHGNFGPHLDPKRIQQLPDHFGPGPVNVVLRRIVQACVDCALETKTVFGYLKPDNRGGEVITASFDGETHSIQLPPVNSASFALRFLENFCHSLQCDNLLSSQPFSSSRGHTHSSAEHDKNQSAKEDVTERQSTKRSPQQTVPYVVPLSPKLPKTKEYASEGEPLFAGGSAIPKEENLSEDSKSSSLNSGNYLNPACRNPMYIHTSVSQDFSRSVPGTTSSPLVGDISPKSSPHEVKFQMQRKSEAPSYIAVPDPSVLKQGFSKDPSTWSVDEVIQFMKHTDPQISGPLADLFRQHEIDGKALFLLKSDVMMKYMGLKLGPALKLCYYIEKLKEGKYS
Chain of UniProt Q8NC42 (Q8NC42 whole entry, looked up): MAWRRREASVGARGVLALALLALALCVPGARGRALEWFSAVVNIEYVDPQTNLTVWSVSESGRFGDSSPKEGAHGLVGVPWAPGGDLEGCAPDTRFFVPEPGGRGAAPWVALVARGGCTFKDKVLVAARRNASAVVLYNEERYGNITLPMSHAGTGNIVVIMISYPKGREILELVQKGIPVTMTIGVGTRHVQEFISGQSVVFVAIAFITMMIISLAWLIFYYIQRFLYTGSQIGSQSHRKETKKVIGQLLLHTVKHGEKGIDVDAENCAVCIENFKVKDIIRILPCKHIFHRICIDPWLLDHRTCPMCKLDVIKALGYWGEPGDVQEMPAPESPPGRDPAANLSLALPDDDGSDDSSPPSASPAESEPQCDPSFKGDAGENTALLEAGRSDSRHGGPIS
Chain of UniProt P11233 (P11233 whole entry, looked up): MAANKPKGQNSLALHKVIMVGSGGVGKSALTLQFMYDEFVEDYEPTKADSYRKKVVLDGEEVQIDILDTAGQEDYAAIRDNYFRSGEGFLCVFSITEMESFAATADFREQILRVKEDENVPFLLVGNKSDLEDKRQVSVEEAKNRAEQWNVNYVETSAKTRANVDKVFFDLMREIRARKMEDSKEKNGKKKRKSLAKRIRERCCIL
Chain of UniProt P28702 (P28702 whole entry, looked up): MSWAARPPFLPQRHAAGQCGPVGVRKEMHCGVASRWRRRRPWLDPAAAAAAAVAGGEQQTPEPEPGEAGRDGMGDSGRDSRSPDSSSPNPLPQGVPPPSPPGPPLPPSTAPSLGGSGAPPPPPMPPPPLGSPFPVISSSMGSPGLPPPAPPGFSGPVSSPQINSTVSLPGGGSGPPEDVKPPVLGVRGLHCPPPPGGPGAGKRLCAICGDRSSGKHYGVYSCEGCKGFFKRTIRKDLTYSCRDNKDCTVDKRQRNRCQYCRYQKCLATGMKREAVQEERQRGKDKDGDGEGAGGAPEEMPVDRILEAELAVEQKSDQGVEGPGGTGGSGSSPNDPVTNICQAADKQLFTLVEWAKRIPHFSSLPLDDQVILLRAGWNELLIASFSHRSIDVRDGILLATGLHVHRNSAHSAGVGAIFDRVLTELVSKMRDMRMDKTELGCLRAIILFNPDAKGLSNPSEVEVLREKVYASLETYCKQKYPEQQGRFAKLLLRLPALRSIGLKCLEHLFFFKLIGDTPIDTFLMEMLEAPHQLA
Chain of UniProt Q9H1K0 (Q9H1K0 whole entry, looked up): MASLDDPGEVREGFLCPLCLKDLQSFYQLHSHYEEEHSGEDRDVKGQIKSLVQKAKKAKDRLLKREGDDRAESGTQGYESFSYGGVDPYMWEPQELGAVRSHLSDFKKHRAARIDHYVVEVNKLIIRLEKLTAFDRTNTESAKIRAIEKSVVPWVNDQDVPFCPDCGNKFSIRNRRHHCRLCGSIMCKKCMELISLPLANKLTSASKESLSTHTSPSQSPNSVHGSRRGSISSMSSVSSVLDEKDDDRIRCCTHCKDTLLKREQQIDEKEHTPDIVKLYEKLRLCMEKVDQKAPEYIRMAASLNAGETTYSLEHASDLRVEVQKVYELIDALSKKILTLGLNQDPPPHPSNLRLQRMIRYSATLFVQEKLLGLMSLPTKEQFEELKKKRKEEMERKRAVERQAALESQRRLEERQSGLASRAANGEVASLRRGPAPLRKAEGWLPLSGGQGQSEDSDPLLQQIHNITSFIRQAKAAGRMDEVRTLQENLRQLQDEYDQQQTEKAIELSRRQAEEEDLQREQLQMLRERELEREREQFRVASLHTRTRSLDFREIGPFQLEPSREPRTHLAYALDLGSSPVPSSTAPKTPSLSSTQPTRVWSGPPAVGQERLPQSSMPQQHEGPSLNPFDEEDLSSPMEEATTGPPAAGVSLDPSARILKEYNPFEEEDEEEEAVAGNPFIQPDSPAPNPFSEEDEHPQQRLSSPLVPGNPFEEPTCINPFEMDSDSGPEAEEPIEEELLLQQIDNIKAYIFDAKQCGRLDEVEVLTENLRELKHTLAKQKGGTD

Target	log2 fold change (lapatinib)	log2 fold change (pictilisib)	log2 fold change (crizotinib)	log2 fold change [1]	log2 fold change (duvelisib)	log2 fold change (gandotinib)	log2 fold change (tozasertib)	log2 fold change (doramapimod)	log2 fold change (bafetinib)	log2 fold change [2]	log2 fold change (nilotinib)	log2 fold change [3]	log2 fold change (dasatinib)	log2 fold change [4]	log2 fold change [5]	log2 fold change (quisinostat)	log2 fold change (tipifarnib)	log2 fold change [6]	log2 fold change [7]	log2 fold change [8]
RAB3IL1 (UniProt E9PK89)	-0.025	0.063	0.039	0.045	-0.036	0.006	0.059	-0.117	-0.094	0.057	-0.039	-0.124	0.08	0.003	-0.084	0.027	0.061	-0.086	-0.012	0.157
RPS9 (UniProt P46781)	-0.012	0.009	0.061	0.244 (active)	0.006	-0.087	0.016	-0.023	0.034	-0.07	0.001	-0.023	0.067	-0.039	0.023	0.141	0.022	-0.037	-0.015	0.039
RETREG2 (UniProt Q8NC44)	-0.051	-0.037	-0.074	-0.052		-0.052	0.025	-0.005	-0.141	0.122	0.363 (active)	-0.135		0.055		-0.084	-0.076	-0.016	-0.012	-0.022
RNF149 (UniProt Q8NC42)	0.073	-0.025	-0.006	-0.039	-0.025	-0.026		-0.099	-0.105	-0.013	0.083	0.129	-0.019	0.099	0.003	-0.019	0.087	0.038	0.156	-0.019
RBSN (UniProt Q9H1K0)	-0.008	-0.024	-0.012	-0.032	0.093	0.019	0.13	-0.026	0.026	0.059	-0.047	0.057	-0.106	0.034	-0.004	-0.04	-0.036	0.05	0.039	0.029
RALA (UniProt P11233)	-0.017	-0.022	0.012	-0.3 (active)	0	0.158	-0.009	0.014	0.029	0.217 (active)	-0.04	-0.001	0.017	-0.04	-0.018	0.004	-0.041	0.033	0.038	-0.003
RBM8A (UniProt Q9Y5S9)	0.01	0.017	0.135	0.277 (active)	-0.014	-0.209	0.06	-0.038	-0.017	-0.2	-0.005	0.025	0.023	0.004	0.067	0.187	0.051	-0.016	0	0.108
SCAF1 (UniProt Q9H7N4)	-0.06	-0.107	-0.011	0.017	-0.337	-0.074	-0.023	0.052	-0.27	-0.096	-0.053	0.115	-0.018	-0.13	-0.042	-0.019	-0.06	-0.028	-0.014	0.1
RXRB isoform 3 (UniProt P28702)	0.085	-0.096	-0.011	0.046	-0.051	-0.074	0.006	-0.091	-0.11	0.023	0.01	-0.038	-0.018	0.001	0.095	-0.038	-0.052	0.032	-0.031	-0.199
SCML2 (UniProt Q9UQR0)	0.035	-0.027	-0.022	0.034	0.006	-0.045	0.029	0	-0.017	-0.014	0.042	0.004	-0.014	-0.06	0.027	0.007	0.065	0.048	0.012	-0.022
RYR1 (UniProt P21817)	0.028	-0.048	-0.229	-0.017	-0.032	-0.027	0.04	0.112	-0.13	0.016			-0.032		-0.061	-0.392 (active)		0.046	0.029	0.003
RPS18 (UniProt P62269)	-0.046	0.006	-0.028	-0.186	-0.019	0.071	0.008	0.026	-0.004	0.094	0.004	-0.02	-0.009	-0.039	-0.018	0	0.031	-0.018	0.014	-0.006
